Compound activity deposited in PubChem BioAssay by Broad Institute.
A selection: hits, their analogues and other compounds. The true share with any hit is near 6.8%.
C diff growth: C. difficile growth inhibition; Clostridium difficile clinical isolate growth, OD600, 24 h; hits give low values; hit rate 0.25% among 86,000; growth activity, negative = inhibition, % at 16 µg/mL (by protocol);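 active = mean growth activity at or below -80% and every replicate also at or below -80%; inconclusive = mean at or below -80% but some replicate above -80%; inactive = mean growth activity above -80%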
Pf Dd2 inh: P. falciparum Dd2 growth inhibition; activity change, % at 10 µM; hit rate 2.3% among 94,000; SYBR Green, 72 h; hits give low values; in the data active = activity change below about -80%; inconclusive = no clear call, values can overlap the other calls
T cruzi growth-1: inhibitors of T. cruzi proliferation. T. cruzi beta-gal in NIH3T3, GalScreen luminescence, 90 h. inhibition, % at 8.34 µM. hit rate 5.9% among 77,000. AID 624255;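 active = mean inhibition above about 93%, with at least 55% of replicates each passing it, limit read from the data, passing the limit was not always enough; inconclusive = only one of those two conditions holds; inactive = neither condition holds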
T cruzi growth-2: blocks T. cruzi growth in NIH3T3 host cells; shares compounds with T cruzi growth-1; T. cruzi beta-gal in NIH3T3, GalScreen luminescence, 90 h; inhibition, % at 8.35 µM; hit rate 72% among 5,600; AID 651739;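 active = mean replicate inhibition above about 95% and at least 55% of replicates individually reaching it, limit read from the data; inconclusive = only one of the two criteria is met; inactive = neither criterion is met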
T cruzi growth-3: Trypanosoma cruzi proliferation inhibition; hit rate 21% among 5,600; inhibition, % at 2.09 µM; shares compounds with T cruzi growth-1; T. cruzi beta-gal in NIH3T3, GalScreen luminescence, 90 h;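 active = mean inhibition above about 95%, with at least 55% of replicates also reaching it, limit read from the data; inconclusive = meets just one of the two conditions; inactive = meets neither condition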
NIH3T3 tox: cytotoxicity in mouse NIH/3T3 fibroblasts | AID 651742 | shares compounds with T cruzi growth-1 | cytotoxicity (signal decrease), % at 8.35 µM | NIH/3T3 viability, CellTiter-Glo ATP luminescence, 90 h | hit rate 14% among 5,600;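 active = mean signal decrease across replicates above about 35% based on untreated-well scatter, with enough replicates individually passing, limit read from the data; inconclusive = no rule stated though some were filed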
3T3 cytotox 2: cytotoxicity in mouse NIH/3T3 fibroblasts; shares compounds with T cruzi growth-1; inhibition, % at 24.9 µM; AID 651744; NIH/3T3 viability, CellTiter-Glo ATP luminescence, 90 h; hit rate 56% among 5,600;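 active = mean loss of cell viability signal at or above a set limit, and enough replicates individually reaching it; inconclusive = meets only the mean limit or only the replicate share; inactive = meets neither condition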
Each line names hits and unclear results; the compound was inactive in the other large screens (follow-up assays come after a bar, where shown).

CCCNC(=O)N(C)C[C@@H]1Oc2cc(C#Cc3cccc(F)c3)ccc2S(=O)(=O)N([C@@H](C)CO)C[C@@H]1C	T cruzi growth-1 117 | T cruzi growth-2 110 | T cruzi growth-3 inactive | NIH3T3 tox inactive | 3T3 cytotox 2 83
CC(C)CC#Cc1ccc2c(c1)O[C@H](CN(C)Cc1cncnc1)[C@@H](C)CN([C@@H](C)CO)S2(=O)=O	T cruzi growth-1 110.7 | T cruzi growth-2 100.9 | T cruzi growth-3 100.7 | NIH3T3 tox inconclusive | 3T3 cytotox 2 97.7
CCS(=O)(=O)N1CC2(CN(C(=O)c3ccc(F)cc3)[C@H](CO)c3[nH]c4cc(OC)ccc4c32)C1	none (no result: T cruzi growth-1)
CC(=O)N(C)C[C@H]1Oc2cc(-c3ccc(F)cc3)ccc2S(=O)(=O)N([C@H](C)CO)C[C@H]1C	none
CCc1cnc(N2[C@H](C#N)[C@@H](c3ccc(C#CC(C)C)cc3)[C@@H]2CO)s1	T cruzi growth-1 98 | T cruzi growth-2 104 | T cruzi growth-3 110 | NIH3T3 tox inactive | 3T3 cytotox 2 43
C[C@@H]1CN([C@@H](C)CO)C(=O)c2cc(NC(=O)Nc3cccc4ccccc34)ccc2O[C@H]1CN(C)Cc1ccc2c(c1)OCO2	none
C[C@H]1CN([C@@H](C)CO)S(=O)(=O)c2ccc(Br)cc2O[C@@H]1CN(C)C(=O)C1CCC1	none (no result: C diff growth)
C/C=C/c1cnc2c(c1)C(=O)N([C@@H](C)CO)C[C@@H](C)[C@@H](CN(C)CC1CCOCC1)O2	none
O=C(CC1CC1)N1CC[C@@H]2[C@H](CO)Nc3ccc(-c4cccc(F)c4)cc3[C@@H]21	none
O=C(c1cccc(F)c1)N1CCCCN2[C@H](CO)[C@H](c3ccc(-c4cncnc4)cc3)[C@H]2C1	T cruzi growth-1 inconclusive | T cruzi growth-2 inactive | T cruzi growth-3 inactive | NIH3T3 tox inactive | 3T3 cytotox 2 inactive
C[C@H](CO)N1C[C@H](C)[C@H](CN(C)C(=O)C2CCC2)Oc2cc(C#CCN(C)C)ccc2S1(=O)=O	T cruzi growth-1 inconclusive | T cruzi growth-2 114 | T cruzi growth-3 98 | NIH3T3 tox inactive | 3T3 cytotox 2 inactive
C[C@@H]1CN([C@@H](C)CO)C(=O)c2cc(NC(=O)Nc3ccc4c(c3)OCO4)ccc2O[C@@H]1CN(C)C(=O)Nc1ccc(C(F)(F)F)cc1	none
O=C(CC1CC1)N1CC[C@H]2[C@H](CO)Nc3ccc(-c4ccc(F)cc4)cc3[C@H]21	T cruzi growth-1 107 | T cruzi growth-2 108 | T cruzi growth-3 103 | NIH3T3 tox inactive | 3T3 cytotox 2 inactive
O=C(c1cccc(F)c1)N1CCCCN2[C@H](CO)[C@H](c3ccc(-c4ccncc4)cc3)[C@@H]2C1	T cruzi growth-1 110 | T cruzi growth-2 113 | T cruzi growth-3 inactive | NIH3T3 tox inactive | 3T3 cytotox 2 inactive
O=C(C1CCCCC1)N1CC[C@@H]2[C@H]1c1cc(C#Cc3ccc(F)cc3)ccc1N[C@@H]2CO	T cruzi growth-1 105.9 | T cruzi growth-2 104.1 | T cruzi growth-3 inactive | NIH3T3 tox inactive | 3T3 cytotox 2 104.2
C[C@@H]1CCCCO[C@@H](CN(C)S(=O)(=O)c2ccc(F)cc2)[C@H](C)CN([C@H](C)CO)C(=O)c2cc(NC(=O)Nc3ccc(F)cc3)ccc2O1	Pf Dd2 inh -81.6, T cruzi growth-1 100.0 | T cruzi growth-2 104.1 | T cruzi growth-3 inactive | NIH3T3 tox inactive | 3T3 cytotox 2 inactive
O=C([C@@H]1[C@@H](CO)[C@@H]2Cn3c(ccc(-c4ccncc4)c3=O)[C@H]1N2Cc1ccccc1)N1CCOCC1	none
